“And” between values parts separate entries of the source, which are not always exact repeats. Equal entries are not always repeated. Inconclusive results are not listed. Entries that show only a call come without a potency. Some structures have more than one record in an assay (separate samples or runs), and their calls can disagree. The source made the active and inactive calls. Unless noted, calls follow the shape of the dose curve; as a rule, active = well fitted curve in the direction sought with a large enough effect in the repeat runs; inconclusive = weak or mixed curves; inactive = no such curve, though single readings can be large; an effect the other way counts as inactive or inconclusive. Residues, ends and D or L forms follow the SMILES beside them.

A short description of one assay: qHTS assay to identify small molecule agonists of H2AX - cell viability counter screen (AID 1224847; calls by dose curve; also: top concentration of the series differs between compounds; nearly all actives have a fitted effect of over 30% in size). To be noted: CHO-K1 viability, CellTiter-Glo luminescence, 3 h; series mostly up to 154 µM. An outline of the steps:
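Compounds tested at 15 concentrations were incubated 3 hr at 37C with wild-type CHO-K1 cells; cellular ATP-based luminescence (CellTiter-Glo) indicated viability.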
A general note: Quantitative high-throughput screening tests each substance at several concentrations.
Turning to `O=C1CN(/N=C/c2ccc([N+](=O)[O-])o2)C(=O)N1`, the outcome was inactive.
On the same count and under the same terms, next, `CC(O)C(=O)O` (stereo not drawn): “inactive”; `O=NO`: “inactive”.
On the same count and under the same terms, the result for `O=S(=O)(O)NC1CCCCC1` reads “inactive”; that for `O=C(O)c1cccnc1`, “inactive”.
For the compound `NC(N)=O`, the result was inactive.
On the same count and under the same terms, next, `CC(O)CO` (stereo not drawn): “inactive”; `O=C(c1ccccc1)c1ccccc1`: “inactive”.
Still for that read-out and setting: the result for `CC(C)[C@@H]1CC[C@@H](C)C[C@H]1O` reads “inactive”.
Still for that read-out and setting: next, `CC(=O)Nc1nnc(S(N)(=O)=O)s1`: “inactive”; `O=C(O)c1cccc([N+](=O)[O-])c1`: “inactive”.
With `NC(=O)NC1NC(=O)NC1=O` (stereo not drawn), the compound was called inactive.
The same measure, in the same setting: the result for `O=S(=O)(O)c1ccc2cc(O)ccc2c1` reads “inactive”; that for `c1ccc2[nH]ccc2c1`, “inactive”; that for `CCCCOC(=O)CC(CC(=O)OCCCC)(OC(C)=O)C(=O)OCCCC`, “inactive”.
Same read-out and setting: the result for `O=C1NC(=O)c2ccccc21` reads “inactive”; that for `CC1(C)[C@@H]2CC[C@@]1(C)C(=O)C2`, “inactive”.
On the same count and under the same terms, next, `COC(=O)[C@H](Cc1ccccc1)NC(=O)[C@@H](N)CC(=O)O` (H-Asp-Phe-OMe): “inactive”; `C1N2CN3CN1CN(C2)C3`: “inactive”; `O=c1cc[nH]c(=S)[nH]1`: “inactive”.

A short description of the next assay: qHTS assay to identify small molecule antagonists of the estrogen related receptor (ERR) signaling pathway from Tox21 library (AID 1224848). Also: nearly all actives have a fitted effect of over 50% in size. Also: potency is read from the fitted curve at half-maximal effect. The conditions noted are these: ERR reporter cell line, luciferase antagonist mode, 18 h; series mostly up to 92.4 µM. An outline of the steps:
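Reading was by luminescence 30 min after ONE-Glo addition. Before that, ERR cells at 2,000 per well had rested 6 h at 37 C/5% CO2 and then received pin-tooled compounds in DMSO for 18 h at 37 C.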
Turning to `O=C1CN(/N=C/c2ccc([N+](=O)[O-])o2)C(=O)N1`, the Potency was 19.3 µM (active) and 30.6 µM (active) and 21.1 µM (active).
As to `CNC[C@H](O)c1cccc(O)c1`, the Potency result was “inactive”.
The same measure, in the same setting: next, `CCCCC(CC)COC(=O)/C=C/c1ccc(OC)cc1` (stereo not drawn): “inactive”; `CCCCC1C(=O)N(c2ccccc2)N(c2ccccc2)C1=O`: 61.1 µM (active) and inactive; `CC(O)CO` (stereo not drawn): “inactive”.
On the same count and under the same terms, next, `NS(=O)(=O)c1cc(C(=O)O)c(NCc2ccco2)cc1Cl`: “inactive”; `c1ccc2[nH]ccc2c1`: 2.39 µM (active) and inactive.
Same read-out and setting: next, `CC(=O)OCC(COC(C)=O)OC(C)=O`: “inactive”; `CC1(C)[C@@H]2CC[C@@]1(C)C(=O)C2`: “inactive”; `O=C(O)CCC(=O)O`: “inactive”.
For the compound `O=c1cc[nH]c(=S)[nH]1`, the Potency result is “inactive”.

A short description of a further assay: qHTS assay to identify small molecule agonists of the estrogen related receptor (ERR) signaling pathway from Tox21 library (AID 1224849; calls by dose curve; also: nearly all actives have a fitted effect of over 15% in size). To be noted: ERR reporter cell line, ONE-Glo luciferase, 18 h; at 42.5 µM (top of the series). An outline of the steps: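 ERR reporter cells (NTP line) pre-incubated 6 hours at 37 C, then exposed to compounds for 18 hours at 37 C. ONE-Glo luciferase luminescence was read after 30 minutes at room temperature.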
Take `O=C1CN(/N=C/c2ccc([N+](=O)[O-])o2)C(=O)N1`: the activity change, positive = activation is -52% (inactive).
Still for that read-out and setting: next, `CNC[C@H](O)c1cccc(O)c1`: 5.4% (inactive).
Still for that read-out and setting: the result for `CCCCC(CC)COC(=O)/C=C/c1ccc(OC)cc1` (stereo not drawn) reads -9.11% (inactive); that for `CCCCC1C(=O)N(c2ccccc2)N(c2ccccc2)C1=O`, 2.49% (inactive); that for `c1ccc2[nH]ccc2c1`, 11.1% (inactive).
Still for that read-out and setting: next, `CCCCOC(=O)CC(CC(=O)OCCCC)(OC(C)=O)C(=O)OCCCC`: -18.7% (inactive); `CC(=O)OCC(COC(C)=O)OC(C)=O`: 6.67% (inactive).
With `CC1(C)[C@@H]2CC[C@@]1(C)C(=O)C2`, the activity change, positive = activation was 1.44% (inactive).
The same measure, in the same setting: next, `O=C(O)CCC(=O)O`: 5.73% (inactive); `O=c1cc[nH]c(=S)[nH]1`: 7.5% (inactive).

Still in this assay, the particulars now being: ERR reporter cell line, ONE-Glo luciferase, 18 h; at 92.4 µM (top of the series).
On to `O=C1CN(/N=C/c2ccc([N+](=O)[O-])o2)C(=O)N1`, for which the activity change, positive = activation was -64.2% (inactive) and -59.1% (inactive).
Same read-out and setting: next, `CNC[C@H](O)c1cccc(O)c1`: -1.31% (inactive) and 0.843% (inactive).
Regarding `CCCCC(CC)COC(=O)/C=C/c1ccc(OC)cc1` (stereo not drawn), the activity change, positive = activation is 7.09% (inactive) and -5.92% (inactive).
On the same count and under the same terms, the result for `CCCCC1C(=O)N(c2ccccc2)N(c2ccccc2)C1=O` reads -34.5% (inactive) and -44.9% (inactive).
The same measure, in the same setting: the result for `CC(O)CO` (stereo not drawn) reads -3.85% (inactive) and -1.76% (inactive); that for `c1ccc2[nH]ccc2c1`, -76.8% (inactive) and 0.106% (inactive).
`CCCCOC(=O)CC(CC(=O)OCCCC)(OC(C)=O)C(=O)OCCCC`: the activity change, positive = activation is -11.9% (inactive) and -24.8% (inactive).
On the same count and under the same terms, next, `CC(=O)OCC(COC(C)=O)OC(C)=O`: -0.709% (inactive) and 8.04% (inactive); `CC1(C)[C@@H]2CC[C@@]1(C)C(=O)C2`: 5.63% (inactive) and 2.83% (inactive).
Still for that read-out and setting: the result for `O=C(O)CCC(=O)O` reads 5.97% (inactive) and 1.48% (inactive).
Same read-out and setting: next, `O=c1cc[nH]c(=S)[nH]1`: 16.5% (inactive) and 3.21% (inactive).

Another assay in a line: qHTS RealTime-Glo MT Cell Viability Assay in HepG2 cells - 24 hour (AID 1224867). Also: nearly all actives have a fitted effect of over 50% in size. Also: potency is read from the fitted curve at half-maximal effect. To be noted: RealTime-Glo luminescence; series mostly up to 76.8 µM. Summed up: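 Viability was tracked continuously by NanoLuc luminescence from prosubstrate reduced by living HepG2 cells, at successive time points over 40 h of compound exposure. Cells with reagent were preincubated 5 h at 37 °C before compound addition.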
Consider `O=C1CN(/N=C/c2ccc([N+](=O)[O-])o2)C(=O)N1`, for which the Potency entry is “inactive”.
For `CC(O)C(=O)O` (stereo not drawn), the Potency entry was “inactive”.
Still for that read-out and setting: next, `O=NO`: “inactive”.
Consider `CNC[C@H](O)c1cccc(O)c1`, for which the Potency result was “inactive”.
On to `CCOc1ccc(NC(=O)CC(C)O)cc1` (stereo not drawn), for which the Potency entry is “inactive”.
Same read-out and setting: next, `CCCC(CCC)C(=O)O`: “inactive”.
Consider `O=C(O)C(=O)O`, for which the Potency result is “inactive”.
Same read-out and setting: the result for `CCCCC(CC)COC(=O)/C=C/c1ccc(OC)cc1` (stereo not drawn) reads “inactive”; that for `O=S(=O)(O)NC1CCCCC1`, “inactive”; that for `O=C(O)c1cccnc1`, “inactive”.
In the case of `NC(N)=O`, the Potency entry was “inactive”.
Consider `CCCCC1C(=O)N(c2ccccc2)N(c2ccccc2)C1=O`, for which the Potency result was “inactive”.
On the same count and under the same terms, the result for `CC(O)CO` (stereo not drawn) reads “inactive”.
The same measure, in the same setting: the result for `O=c1ccc2ccccc2o1` reads “inactive”.
On the same count and under the same terms, the result for `O=C(c1ccccc1)c1ccccc1` reads “inactive”; that for `NS(=O)(=O)c1cc(C(=O)O)c(NCc2ccco2)cc1Cl`, “inactive”.
As to `CC(C)(Oc1ccc(C2CC2(Cl)Cl)cc1)C(=O)O` (stereo not drawn), the Potency entry is “inactive”.
Turning to `CC(C)[C@@H]1CC[C@@H](C)C[C@H]1O`, the Potency result was “inactive”.
Still for that read-out and setting: next, `CC(=O)Nc1nnc(S(N)(=O)=O)s1`: “inactive”; `O=C(O)c1cccc([N+](=O)[O-])c1`: “inactive”.
Same read-out and setting: next, `NC(=O)NC1NC(=O)NC1=O` (stereo not drawn): “inactive”; `O=S(=O)(O)c1ccc2cc(O)ccc2c1`: “inactive”.
With `c1ccc2[nH]ccc2c1`, the Potency is 6.07 µM (active) and inactive.
On the same count and under the same terms, the result for `CCCCOC(=O)CC(CC(=O)OCCCC)(OC(C)=O)C(=O)OCCCC` reads “inactive”; that for `O=C1NC(=O)c2ccccc21`, “inactive”.
For `N=C(N)c1ccc(OCCCCCOc2ccc(C(=N)N)cc2)cc1`, the Potency entry is “inactive”.
Same read-out and setting: the result for `O=C(O)/C=C\C(=O)O` reads “inactive”; that for `CC(=O)OCC(COC(C)=O)OC(C)=O`, “inactive”; that for `CC1(C)[C@@H]2CC[C@@]1(C)C(=O)C2`, “inactive”.
Still for that read-out and setting: the result for `C/C=C/c1ccc(OC)cc1` reads “inactive”; that for `O=C(O)CCC(=O)O`, “inactive”.
The same measure, in the same setting: the result for `COC(=O)[C@H](Cc1ccccc1)NC(=O)[C@@H](N)CC(=O)O` (H-Asp-Phe-OMe) reads “inactive”; that for `C1N2CN3CN1CN(C2)C3`, “inactive”.
For the compound `O=C(c1ccccc1)C(O)c1ccccc1` (stereo not drawn), the Potency result was “inactive”.
In the case of `O=C(O)CCCCC(=O)O`, the Potency result is “inactive”.
On the same count and under the same terms, next, `O=c1cc[nH]c(=S)[nH]1`: “inactive”.
